High-throughput results (PubChem BioAssay)
RORgamma inh: ROR gamma (mouse) transcription inhibition; Potency, µM (top dose mostly 53.6 µM), inactives show at the top dose activity change, negative = inhibition, most hits filed as inhibitors; 5.4% of 310,000 active; AID 2551; P51450; Drosophila S2 Gal4-RORgamma UAS-luciferase reporter, 20 h; further: nearly all actives have a fitted effect of over 60% in size
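Drosophila S2 cells stably expressing Gal4-DBD/mouse RORγ fusion under metallothionein promoter plus UAS-luciferase; compound 1 h, then 700 uM CuSO4 induction for 20 h at ambient temperature; inhibition read as reduced luminescence.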
Gal4-VP16 FLuc: inhibits Gal4-VP16 luciferase reporter, ROR gamma counter-screen | Drosophila S2 Gal4-VP16 UAS-luciferase, luminescence, 20 h | Potency, µM (highest dose often 53.6 µM), without a hit: at the highest dose activity, negative = inhibition, hits mostly inhibitors | 3.5% of 310,000 active | AID 2546;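 further: Gal4-VP16 expression switched on by copper sulfate through the metallothionein promoter; nearly all actives have a fitted effect of over 50% in size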
DT40 TDP1 no CPT: qHTS for Inhibitors of human tyrosyl-DNA phosphodiesterase 1 (TDP1): qHTS in cells in absence of CPT; DT40 Tdp1-/- hTDP1 cells, no CPT, ATP luminescence, 48 h; Potency, µM (highest dose often 46.2 µM), without a hit: at the top dose activity change, negative = growth inhibition, most hits filed as inhibitors; 15% of 420,000 active; further: nearly all actives have a fitted effect of over 55% in size
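Readout: luminescence from CellTiter-Glo after 30 min in the dark at RT. Cells: DT40 Tdp1-/- with stable hTDP1, 400/well. Exposure: compounds alone, ≥48 hr, 37 °C.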
TDP1 block: TDP1 (human) enzyme inhibition; Potency, µM (top dose mostly 130 µM), without a hit: at the highest dose activity change, negative = inhibition, actives largely listed as inhibitors; 0.28% of 350,000 active; Q9NUW8; AID 485290; recombinant TDP1, AlphaScreen DNA substrate cleavage; further: nearly all actives have a fitted effect of over 40% in size
Target sequence (Q9NUW8 whole entry, looked up): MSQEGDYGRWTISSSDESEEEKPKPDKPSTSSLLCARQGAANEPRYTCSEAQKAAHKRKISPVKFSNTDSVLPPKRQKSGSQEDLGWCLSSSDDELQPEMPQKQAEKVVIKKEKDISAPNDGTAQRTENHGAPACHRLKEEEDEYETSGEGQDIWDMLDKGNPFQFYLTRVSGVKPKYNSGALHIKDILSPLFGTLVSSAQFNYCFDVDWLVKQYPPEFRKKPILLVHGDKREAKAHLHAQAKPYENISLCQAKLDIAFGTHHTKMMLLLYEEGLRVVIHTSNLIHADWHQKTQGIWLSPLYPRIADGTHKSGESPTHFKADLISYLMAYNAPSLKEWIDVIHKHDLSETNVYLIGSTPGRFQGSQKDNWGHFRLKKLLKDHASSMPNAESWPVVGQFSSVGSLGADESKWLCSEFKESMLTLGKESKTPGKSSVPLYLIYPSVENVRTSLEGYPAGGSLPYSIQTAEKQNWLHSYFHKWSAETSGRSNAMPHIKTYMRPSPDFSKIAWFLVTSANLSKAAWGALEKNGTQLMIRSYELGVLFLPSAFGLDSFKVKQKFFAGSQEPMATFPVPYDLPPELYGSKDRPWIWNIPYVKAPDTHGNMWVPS
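Compounds were preincubated with Tdp1 (1 nM final) for 15 min at room temperature before substrate (15 nM final) started a 5 min reaction; beads (10 ug/ml final) were then added for 10 min before AlphaScreen detection.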
TDP1 cell CPT: growth inhibition of DT40 Tdp1-/-;hTDP1 cells with camptothecin (screen for TDP1 inhibitors). chicken DT40 Tdp1-/-;hTDP1 cells + 20 nM CPT, ATP luminescence, 48 h. Potency, µM (series often up to 46.2 µM), without a hit: at the highest dose activity change, negative = growth inhibition, actives largely listed as inhibitors. 12% of 420,000 active; further: nearly all actives have a fitted effect of over 55% in size
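Chicken DT40 Tdp1-/- cells stably complemented with human TDP1 were seeded at 400 cells/well in medium containing 20 nM camptothecin, exposed to pin-transferred compounds, and grown at 37 °C for at least 48 hr. Viability was read as ATP luminescence.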
Starred values were filed as active, the others as inactive; u = inconclusive; x = not tested or not shown; [ ] = another dose, or the depositor's remark. Hits are enriched below; roughly 19% of the tested compounds scored in any of these assays. The call rests on the fitted dose curve; in most records, active means well fitted curve in the direction sought with a large enough effect; inconclusive means small, poorly fitted or top-dose-only effect, or another doubt; inactive means no such curve, though single readings can be large; an effect the other way counts as inactive or inconclusive. On the % scale 0 is the no-effect control and ±100 the full control effect; potency means the concentration at half of the fitted maximal effect.

SMILES	RORgamma inh	Gal4-VP16 FLuc	DT40 TDP1 no CPT	TDP1 block	TDP1 cell CPT
Cc1oc(-c2ccccc2Cl)nc1CS(=O)(=O)CC(=O)NC(C)CCc1ccccc1 (stereo not drawn)	x	x	u	9.0%	16.4µM*
Cc1noc(C)c1-c1ccc2ncnc(NCc3cccnc3)c2c1	-38.0%	-6.1%	u	x	9.2µM*
Cc1cc(C(=O)N2CCCC(C(=O)c3ccc(Cl)cc3C)C2)no1 (stereo not drawn)	24.6%	8.8%	23.1µM*	2.5%	18.4µM*
O=C(Nc1ccc(Br)cc1)c1cccc(N2C(=O)CCC2=O)c1	u	7.7%	-14.6%	-4.2%	0.2%
Cc1ccc(N(CC(=O)N2CCN(c3ccccc3F)CC2)S(=O)(=O)c2c(C)noc2C)cc1	-0.9%	2.2%	u	0.1%	20.6µM*
Cc1nc2cccc(C(=O)NC3CCCCC3)c2o1	-23.8%	1.2%	-21.5%	4.4%	-19.5%
Cn1c(N)c(C(=O)CCl)c(=O)n(C)c1=O	-9.7%	-8.3%	u	5.6%	7.31µM*
CCN(c1ccccc1)S(=O)(=O)c1cc2c3c(c1)C(C)C(=O)N3CCC2 (stereo not drawn)	4.0%	3.9%	16.4µM*	0.7%	18.4µM*
Cc1cccc(NC(=S)c2nc3ccccc3s2)c1	1.12µM*	5.01µM*	u	14.3%	u
c1ccc(-c2nc(-c3cccc4ccccc34)c(Nc3ccc4ccccc4c3)o2)cc1	5.62µM*	1.5%	x	8.7%	x
Cc1ccc(N=C2C(=O)Nc3ccccc32)cc1	0.4%	2.6%	4.3%	x	-4.8%
COC(=O)C1=CN(Cc2ccc(C)cc2)C=C(C(=O)OC)C1c1ccc(F)c(F)c1	u	8.6%	23.1µM*	x	u
O=c1[nH]c(-c2ccccn2)cc2ccccc12	5.01µM*	u	-21.3%	7.6%	-27.6%
CC1(C)CC(=O)C=C(NCc2cccc(C(F)(F)F)c2)C1	15.4%	-6.3%	-28.2%	0.0%	8.2%
C[C@H](NC(=O)c1nc[nH]c1C(=O)N1CCN(c2ccccc2)CC1)C(=O)OC(C)(C)C	u	u	-14.5%	2.4%	-3.8%
CCNC(=O)C(CCSC)NS(=O)(=O)c1ccc(C)cc1 (stereo not drawn)	0.2%	7.3%	9.1%	1.4%	0.3%
CC1(C)OCC(CSC2=C(SCC3COC(C)(C)O3)C(=O)c3ncccc3C2=O)O1 (stereo not drawn)	11.2µM*	15.8µM*	x	3.3%	x
Cc1cc(C)n2nc(SCCC(=O)NCc3ccccc3)nc2n1	0.0%	-7.4%	-13.7%	-5.1%	14.7%
CCCc1cc(CNC(=O)C2CCC(=O)N(CCc3cccc(F)c3)C2)on1 (stereo not drawn)	-7.2%	0.3%	18.5%	5.4%	-6.7%
Cn1c(N)c(C(=O)COC(=O)c2cc(C(F)(F)F)nc3ccccc23)c(=O)n(Cc2ccccc2)c1=O	2.5%	-2.6%	u	11.7%	23.1µM*
O=C(Nc1ccccc1)Nc1cccc(-c2nnco2)c1	13.5%	-8.7%	u	x	-4.3%
CN(C)c1ccc(/C=C2\C(=O)Nc3ccccc32)cc1	-26.6%	u	16.4µM*	22.8%[56.1 µM]	16.4µM*
C/C(=N/NC(=O)c1ccncc1)c1ccccc1	1.5%[1.91 µM]	-4.5%	-4.7%	x	4.1%
O=C(NCc1ccncc1)c1ccc(NS(=O)(=O)c2ccccc2)cc1	x	x	-7.4%	x	-13.6%
O=C1CN(C(=O)c2cc(Br)c(Br)s2)c2ccccc2N1	21.7%	11.4%	13µM*	-1.0%	u
SMILES	RORgamma inh	Gal4-VP16 FLuc	DT40 TDP1 no CPT	TDP1 block	TDP1 cell CPT
CN1CCN(C2=Nc3cc(F)ccc3Cc3ccccc32)CC1	1.9%	1.7%	u	5.2%	u
CCOc1ccc(CNC(=O)c2ccc3c(c2)c(C)c(C)n3Cc2ccccc2)cc1OC	x	x	14.6µM*	10.5%	11.6µM*
O=C(Nc1ccc(Br)cc1)c1cccc(S(=O)(=O)Nc2ccccn2)c1	u	-9.5%	16.4µM*	3.2%	-17.0%
CC(C)C[C@H](NC(=O)NCc1ccccc1Cl)C(=O)O	-6.8%	3.2%	6.8%	-2.0%	-5.5%
O=C(CNc1ccccc1)c1ccc([N+](=O)[O-])cc1	0.3%	-21.2%	16.4µM*	7.9%	14.6µM*
COc1cccc(CNC(=O)Cc2ccc(S(=O)(=O)N3CCOCC3)s2)c1	x	x	-1.1%	1.3%	1.5%
CC(=O)Oc1cc2c(cc1OC(C)=O)C(=O)CCCC2	x	x	-11.8%	x	u
COc1cnn(-c2ccccc2)c(=O)c1SCc1ccc(Cl)cc1Cl	u	-23.2%	20.6µM*	-1.5%	29.1µM*
CCCCOC(=O)NC1CCc2cc(OC)c(OC)c(OC)c2-c2ccc(SC)c(=O)cc21 (stereo not drawn)	x	x	0.0146µM*	x	0.0164µM*
CC(=O)c1cccc(NC(=O)c2ccc(-c3c(C)noc3C)c3ccoc23)c1	x	x	u	x	16.4µM*
COc1cc2nc(-c3ccccc3)nc(N3CCCC3)c2cc1OC	-23.0%	-3.5%	x	-8.4%	x
CCc1nc2ccc(C(=O)N(CC)CCN(C)C)cn2c1N(C)Cc1cccs1	x	x	-18.2%	x	-11.6%
Cc1ccc(OCCCc2c(C)n[nH]c2C)cc1	11.2µM*	u	16.4µM*	1.2%	u
Cc1ccccc1-c1cnc(C(O)c2ccccc2)[nH]1 (stereo not drawn)	x	x	-5.3%	x	-20.1%
O=C(Cc1ccccc1)Nn1c(O)c(/C=C2\C=Nc3ccccc32)sc1=S	32.5%	-8.4%	u	2.6%	-5.3%
CCc1ccccc1N(C)C(=O)c1cc2c(s1)-c1c(C)cccc1OC2	x	x	23.1µM*	x	23.1µM*
O=C(CCCCCN1C(=O)CCC1=O)Nc1ccc(Cl)c(C(F)(F)F)c1	22.1%	u	u	-2.3%	u
O=C(Nc1ccccc1Cl)c1cc(C2CCCCN2S(=O)(=O)c2ccc(F)cc2F)on1 (stereo not drawn)	x	x	20.6µM*	x	16.4µM*
Cc1ccc(CNC(=O)C(=O)NCCC2CCCCN2S(=O)(=O)c2ccc(C)cc2)cc1 (stereo not drawn)	x	x	u	-0.5%	23.1µM*
Cc1ccc(CCNC(=O)c2ccc3c(Cl)c4c(nc3c2)CCCC4)cc1	x	x	18.4µM*	6.9%	u
CC1CC(C)CN(S(=O)(=O)c2ccc(C(=O)N3CCCC3)cc2)C1 (stereo not drawn)	-9.1%	5.1%	u	-0.5%	-15.5%
O=C(Nc1ccccc1)C1CCCN1/C=C/C(=O)C(F)(F)F (stereo not drawn)	28.5%	29.0%	-12.1%	3.5%	-29.0%
Cc1ccc(CNC(=O)C2CCCN(c3ncnc4c3nc3n4CCCCC3)C2)cc1 (stereo not drawn)	1.7%	-0.5%	9.2µM*	-6.1%	u
